61 compounds from PubChem BioAssay AID1626 (SRMLSC, 2009) can be followed below.

Each structure is given as a SMILES string. Screen size: about 220,000 compounds; about 2,000 (0.91%) were called active. Roughly 2% stayed inconclusive and do not appear here. Not all results are given here. Potency and affinity values are given separately. Values without a mark were called inactive. Rule as the data show it: inconclusive = inhibition above about 80% without an active follow-up result; inactive = below that; test concentration not stated here.

The assay is described as follows: M. tuberculosis H37Rv growth inhibitors, H37Rv strain (AID 1626).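 Also: bacteria incubated seven days before Alamar blue readout; 0% = bacteria only wells and 100% = bacteria with antibiotic wells.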 As to conditions: active compounds read high, concentration not given here.
Consider `CC(=O)N/C(=C\c1cccc([N+](=O)[O-])c1)C(=O)NC1CCCCC1`, for which the inhibition is -0.9%. With `CCN(CC)S(=O)(=O)c1ccc(/C=C/C(=O)O)cc1`, the inhibition was -3.16%. In the case of `CS(=O)(=O)N(Cc1ccccc1)c1ccc(C(=O)NCC2CCCO2)cc1` (stereo unspecified) it was -13.4%; in that of `CCn1c(/C=C/c2ccccc2[N+](=O)[O-])nc2ccccc2c1=O`, 2.98%; in that of `CCn1c(/C=C/c2cccc([N+](=O)[O-])c2)nc2ccccc2c1=O`, -7.86%. The same measure for `Cc1ccc(NC(=O)CCNC(=O)c2ccco2)cc1`: 3.05%; for `COc1ccc(NCc2nnc(SCC(=O)NNC(=O)c3ccc(C)cc3)n2C)cc1`: -19.4%; for `COc1ccc(N2CCN(c3oc(COc4ccccc4)nc3C#N)CC2)cc1`: -5.04%. On to `CCN1CCN(c2oc(COc3ccc(-c4ccccc4)cc3)nc2C#N)CC1`, for which the inhibition was 10.7%.

For `O=S(=O)(c1ccc2oc(=S)[nH]c2c1)N1CCCCC1`, the inhibition was -5.83%. In the case of `CCC(C)[C@H](NC(=O)NCc1ccc(S(N)(=O)=O)cc1)C(=O)OC` (stereo partly specified), the inhibition is 6.6%. Take `Cn1cnc2c1c(=O)n(Cc1ccccc1)c(=O)n2C`: the inhibition is -6.11%. With `CN1CCN(c2ncnc3sc(-c4ccccc4)cc23)CC1`, the inhibition is 0.51%.

Turning to `c1ccc(-c2cc3c(N4CCCC4)ncnc3s2)cc1`, the inhibition is 2.65%. As to `Oc1ccc(N2CCN(c3ncnc4sc(-c5ccccc5)cc34)CC2)cc1`, the inhibition was 69.8%. Consider `c1ccc(-c2cc3c(N4CCN(c5ncccn5)CC4)ncnc3s2)cc1`, for which the inhibition was -0.33%. Regarding `O=C(NCCN1CCOCC1)N1CCOCC1`, the inhibition was -3.24%. In the case of `COc1ccc(Cl)cc1NC(=O)c1ccccc1C`, the inhibition was 4.11%. Turning to `Cc1cc(C)c2nc(SC(C)C#N)cc(C)c2c1` (stereo unspecified), the inhibition is 9.89%. Regarding `O=C(CN(Cc1ccco1)C(=O)c1ccccc1)Nc1ccc(Cl)c(Cl)c1`, the inhibition is 0.53%. As to `O=C(Nc1cccc([N+](=O)[O-])c1)C12CC3CC(C1)CC(n1cnc([N+](=O)[O-])n1)(C3)C2`, the inhibition is 3.76%.

In the case of `O=C(Nc1ccccc1)C12CC3CC(C1)CC(n1cnc([N+](=O)[O-])n1)(C3)C2`, the inhibition is 3.45%. As for `O=C1c2ccsc2SCCN1Cc1ccccc1Cl`, the inhibition was 8.66%. In the case of `COCCNC(=O)/C(C#N)=C\c1ccc(CNC(=O)C(=O)Nc2ccc(C)c(C)c2)o1` it was -19%; in that of `CCC(=O)N1CCc2cc(S(=O)(=O)CCC(=O)NCc3ccco3)ccc21`, -7.3%; in that of `O=C(c1ccc2ccccc2c1)C1CCCN(C(=O)CCn2cnnn2)C1` (stereo unspecified), 3.36%. In the case of `Cn1ccnc1C(O)c1ccccc1` (stereo unspecified), the inhibition is 6.73%. Consider `COc1ccc(C(O)c2nccn2C)cc1` (stereo unspecified), for which the inhibition is 4.48%. Turning to `O=C(NN1C(=O)C2C(C1=O)C1C=CC2C12CC2)c1ccc(Cl)cc1` (stereo unspecified), the inhibition was 7.63%.

As for `Cc1ccc(NS(=O)(=O)c2cccc([N+](=O)[O-])c2)nc1`, the inhibition was 2.81%. In the case of `CCc1nc(N2CCN(C(=O)c3ccccc3)CC2)c(C#N)c2c1COC(C)(C)C2`, the inhibition is -3.57%. Take `CCC(=O)N1CCN(c2nc(-c3ccccc3)c3c(c2C#N)CCCC3)CC1`: the inhibition is 6.35%. Regarding `Cc1ccc(-c2nnc(N3CCN(C(=O)CN4CCOCC4)CC3)c3ccccc23)cc1`, the inhibition is 0.29%. For `O=C(c1ccco1)N1CCN(c2nnc(-c3ccccc3)c3ccccc23)CC1`, the inhibition was 1.18%. Take `CC(C)C(=O)N1CCN(c2nc(-c3ccccc3)c3c(c2C#N)CCCC3)CC1`: the inhibition is 7.25%. Consider `CC1(C)Cc2c(C#N)c(N3CCN(C(=O)c4ccco4)CC3)nc(Cc3ccccc3)c2CO1`, for which the inhibition was -5.53%. The same measure for `O=C(/C=C/c1ccc(Br)cc1)NCc1cccs1`: 8.29%; for `Cc1cc(C)cc(N2C(=O)CSC2c2cccs2)c1` (stereo unspecified): -1.33%; for `O=C(O)c1sccc1SCc1ccc(Cl)c(Cl)c1`: -2.78%.

`O=C(CNS(=O)(=O)c1cccc(Cl)c1)Nc1ccc(-c2nc3ccccc3s2)cc1`: the inhibition is 1.91%. On to `O=C1[C@@H]2[C@H](C(=O)N1Cc1cccnc1)[C@H]1C=C[C@@H]2C1`, for which the inhibition was 4%. On to `COc1ccc(NC(=O)NCCCN2CCC(Cc3ccccc3)CC2)cc1`, for which the inhibition is -4.94%. As for `C#C[C@]1(O)CCC2C3CCC4=Cc5oncc5CC4(C)C3CCC21C` (stereo partly specified), the inhibition was 3.82%.

`CCOC(=O)c1sc(N2N=C(C)C(N=Nc3cccc(C)c3)C2=O)nc1C` (stereo unspecified): the inhibition was 57.3%. In the case of `NCCOc1cnn(-c2ccccc2Cl)c(=O)c1Cl`, the inhibition is 0.22%. Regarding `COc1ccc(NC(=O)N2CCCC(c3nc(-c4ccc(C(C)C)cc4)no3)C2)cc1` (stereo unspecified), the inhibition is 10.7%. Consider `Cn1c(-c2ccc3c(c2)OCO3)cnc1NCc1ccc(Cl)cc1`, for which the inhibition is -3.22%. On to `Cn1c(-c2ccc3c(c2)OCO3)cnc1NCc1ccccc1`, for which the inhibition is -5.95%. Regarding `CC(C)C[C@H](NC(=O)c1nc[nH]c1C(=O)NCc1ccccc1)C(=O)OCc1ccccc1`, the inhibition was -9.88%. As to `O=S(=O)(c1ccc(-n2cnnn2)cc1)N1CCC(N2CCCCC2)CC1`, the inhibition is 0.43%.

As for `CC(C)CNC(=O)NC(=O)COC(=O)c1cccc(NS(=O)(=O)c2ccc(F)c(F)c2)c1`, the inhibition is 27.8%. The same measure for `Cc1cc(C)n2c(=S)[nH]nc2n1`: -1.62%. In the case of `CCCC(=O)NC(C)c1nc2ccccc2n1CC` (stereo unspecified) it was 1.48%. In the case of `O=C(Nc1ccc(F)c(F)c1)NC1CCCCC1`, the inhibition was -11.3%. With `Cc1ccc(NC(=O)C2CCN(C(=O)NC3CCCCC3)CC2)cc1Cl`, the inhibition is 7.5%. Take `CC(C)c1ccc(NC(=S)NC2CCCCCC2)cc1`: the inhibition was -13.8%. `O=C(Nc1ccc(Cl)cc1)NC1CCCCC1`: the inhibition was -3.67%. Regarding `Cc1noc(C)c1S(=O)(=O)N1CCCCC1`, the inhibition was -4.38%. In the case of `CCC(C)(C)C(=O)Nc1ccc(OC)cc1[N+](=O)[O-]`, the inhibition is -0.65%. For the compound `CCc1nnc(NC(=O)c2cc3c(s2)CCCCC3)s1`, the inhibition is -9.6%. `Cc1csc(NC(=O)c2cc3c(s2)CCCCC3)n1`: the inhibition was 16.1%.

As usually defined, the inhibition is the change of the read-out against control, counted positive when it falls.
